Compound activity (PubChem BioAssay)
TEAD-YAP block = TEAD-YAP interaction inhibition | HEK-TIYL cells, TEAD-Gal4/YAP UAS-luciferase luminescence | inhibition, % at 9.12 µM | 640,000 compounds, 1.4% hits | AID 1259422; in the data active means inhibition above about 32%
GPR151 activ = activates the human receptor GPR151. Q8TDV0. PathHunter beta-arrestin GPR151 cells, luminescence. activation, % at 11.2 µM. 650,000 compounds, 1% hits. AID 1508602; in the data active means activation above about 4.9%
Target sequence (Q8TDV0 whole entry, looked up): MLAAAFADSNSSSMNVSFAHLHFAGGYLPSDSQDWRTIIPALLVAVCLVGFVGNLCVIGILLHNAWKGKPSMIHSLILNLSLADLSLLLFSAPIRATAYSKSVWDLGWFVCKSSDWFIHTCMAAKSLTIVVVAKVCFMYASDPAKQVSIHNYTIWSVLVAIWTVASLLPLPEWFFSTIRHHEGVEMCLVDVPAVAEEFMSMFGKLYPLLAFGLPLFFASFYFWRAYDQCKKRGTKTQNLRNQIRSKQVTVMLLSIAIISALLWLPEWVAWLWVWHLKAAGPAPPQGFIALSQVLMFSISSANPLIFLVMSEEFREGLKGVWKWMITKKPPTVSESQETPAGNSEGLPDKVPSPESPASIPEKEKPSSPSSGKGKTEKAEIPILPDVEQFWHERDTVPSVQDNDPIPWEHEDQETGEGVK
FBW7 act = activators of human E3 ligase FBW7. normalized activity (activation), % at 26.1 µM. AID 1259310. 650,000 compounds, 0.13% hits. Q969H0. AlphaScreen FBW7–phospho-cyclin E peptide binding, activator screen; in the data active means normalized activity above about 1.9%;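 further: purified mutant Fbw7 with reduced substrate affinity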
MITF primary = inhibitors of human MITF | inhibition, % at 2.6 µM | 650,000 compounds, 0.91% hits | O75030 | AID 1259374 | AlphaScreen MITF homodimerization, bead proximity signal; in the data active means inhibition above about 50%
Of the large screens only hits and unclear results are named; the others gave an inactive call. This is a sample that favours compounds with a hit; in the whole collection about 3.4% have one here.

COc1cccc(C(=O)Nc2ccc(N3CCCCC3=O)c(C)c2)c1	TEAD-YAP block 75.5
O=C(COc1ccc(-c2ccccc2)cc1)NNC(=O)c1ccco1	none
CCOC(=O)/C=C1/Nc2ccccc2C(c2ccccc2)(c2ccccc2)N1	none
Cc1ccc2oc(-c3cccc(N)c3C)nc2c1	TEAD-YAP block 43
Cc1[nH]n(-c2ccccc2)c(=O)c1/C=N/NC(=O)C1COc2ccccc2O1 (configuration not stated)	TEAD-YAP block 35.6
O=C1CCCN1CCCNc1nc(N2CCCC2CO)nc2c1ncn2-c1ccccc1 (configuration not stated)	TEAD-YAP block 47
N#Cc1cc([N+](=O)[O-])ccc1Sc1nnnn1-c1ccccc1	TEAD-YAP block 46
CCn1c(=O)c(-c2ccc3ccccc3n2)c(C#N)c2ccccc21	none
CNc1cc(N2CCN(S(=O)(=O)c3ccccc3)CC2)ccc1[N+](=O)[O-]	none
O=C(Oc1ccc(NS(=O)(=O)c2ccccc2)c2ccccc12)c1ccccc1	TEAD-YAP block 77
CCCCNC(=O)C(CC)n1nc(C)c2sc3ccccc3c2c1=O (configuration not stated)	none
COc1ccccc1/C=C/C1=NC(=C\c2ccc(C(C)C)cc2)/C(=O)O1	none
CCOC(=O)C1CCCCN1Cc1ccc(OC)c(C)c1OC (configuration not stated)	none
O=C(NNC(=O)C1CC1)c1cc2nc(-c3cccs3)cc(C(F)(F)F)n2n1	none
COC(=O)c1sccc1NC(=O)c1ccccc1C	none
COc1ccc(NC(=O)CCNS(=O)(=O)c2ccc3[nH]c(=O)ccc3c2)cc1OC	none
COc1cccc(/C=N/NC(=O)c2cccc(N)c2)c1O	TEAD-YAP block 67
COc1ccc(CNC(=O)CCS(=O)(=O)c2ccc3c(c2)n(C)c(=O)c(=O)n3C)cc1	none
CCC1Oc2ccc(C)cc2N(CC(=O)O)C1=O (configuration not stated)	none
Cn1nc(-c2ccc(OCC(=O)N3CCCCC3)cc2)c2ccccc2c1=O	TEAD-YAP block 52.1
O=C(N/N=C/c1ccc(O)c(O)c1O)c1cccs1	MITF primary 54
CC(=O)Nc1ccc(N2CCOCC2)cc1	none
Cc1ccc(-c2nnc(Cn3c(C)nc4ccccc43)o2)cc1	TEAD-YAP block 58
O=C(O)CN1C(=O)/C(=N\N2C(=O)CSC2=S)c2ccccc21	MITF primary 55
CC1CN(C(=O)COc2cccc3ccccc23)CC(C)O1 (configuration not stated)	none
COc1ccc(/C=N\NC(=O)C2=NNC(=O)C2C)cc1 (configuration not stated)	TEAD-YAP block 36
COc1ccc(C(CC(=O)O)NC(=O)COc2cc(C)ccc2C)cc1OC (configuration not stated)	FBW7 act 2.9
O=C(O)c1ccc(-c2nc3ccccc3s2)s1	none
CCNc1nc(NCC)n2c(SCC(=O)Nc3cc(=O)n(C)c(=O)n3C)nnc2n1	MITF primary 73
CCC(CC)CN1CCc2nnc(C(CC(C)C)NC(C)=O)n2CC1 (configuration not stated)	none
O=C(NCc1nnc(SCc2ccccc2F)o1)c1ccc(F)cc1	TEAD-YAP block 61
CC(=O)N1CCc2c(sc(NC(=O)c3ccc(C)cc3)c2C#N)C1	TEAD-YAP block 39
CC(=O)OCC(OC(C)=O)C(OC(C)=O)C(OC(C)=O)C(=O)Nc1ccc([N+](=O)[O-])cc1 (configuration not stated)	none
CCOc1nc2cccc(C(=O)OC(C)OC(=O)OC3CCCCC3)c2n1Cc1ccc(-c2ccccc2-c2nn[nH]n2)cc1 (configuration not stated)	none
CCOC(=O)c1cccc(NC(=O)COc2ccc(Cl)cc2Cl)c1	TEAD-YAP block 81
CCC(C)n1c(SCc2ccccc2F)nc2ccsc2c1=O (configuration not stated)	none
O=C(CCl)N(C1CCCC1)C1CCS(=O)(=O)C1 (configuration not stated)	TEAD-YAP block 65
O=C(Nc1ccc2c(c1)C(=O)OC2)c1cncc(Br)c1	none
CC(=O)Nc1ccc(S(=O)(=O)N2c3ccccc3C(C)=CC2(C)C)cc1	TEAD-YAP block 58.1
COc1ccc(-c2nc(NCCOc3ccccc3)c3ncn(CCN4CCCC4=O)c3n2)cc1	TEAD-YAP block 34.4
CC1=C(C(=O)OCC2CCCO2)C(c2ccccc2[N+](=O)[O-])CC(=O)N1 (configuration not stated)	none
